Laboratory results reported in article PMC7862700, “An all-to-all approach to the identification of sequence-specific readers for epigenetic DNA modifications on cytosine”.

Experiments:
Test in all cases: DAPPL (digital affinity profiling via proximity ligation, sequencing); 10 mM Tris-HCl pH 7.5, 50 mM NaCl, 1 mM DTT, 4% glycerol, room temperature, 30 min; GST-TFs on glutathione beads, 16-mer random dsDNA library, 0.1% formaldehyde crosslink after washing; high values mean tight binding
Conditions in all cases: protein: recombinant; tags: N-terminal GST; dsDNA, one strand shown
FLI1 = target: T1, FLI1 (Homo sapiens, UniProt Q01543 1-452)
T1 sequence: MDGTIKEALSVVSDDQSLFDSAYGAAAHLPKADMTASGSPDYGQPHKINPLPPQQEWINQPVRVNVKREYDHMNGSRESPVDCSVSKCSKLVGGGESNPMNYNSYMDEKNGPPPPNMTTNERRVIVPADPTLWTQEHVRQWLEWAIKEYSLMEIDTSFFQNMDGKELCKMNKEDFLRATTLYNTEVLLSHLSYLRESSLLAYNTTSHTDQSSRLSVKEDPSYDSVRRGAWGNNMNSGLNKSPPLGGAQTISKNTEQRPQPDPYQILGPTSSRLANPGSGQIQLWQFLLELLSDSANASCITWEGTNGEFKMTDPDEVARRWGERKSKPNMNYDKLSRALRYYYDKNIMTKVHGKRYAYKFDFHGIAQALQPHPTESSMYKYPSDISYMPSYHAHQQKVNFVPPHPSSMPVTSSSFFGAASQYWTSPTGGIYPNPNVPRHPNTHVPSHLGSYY
In short: (§1)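 Each value of binding signal is a hexamer's read frequency for a factor divided by the same hexamer's frequency in the tag-only sample. Barcoded, bead-captured GST fusions of human transcription factors made in yeast were pooled with that sample and incubated with 200 nmole of a random double-stranded 16-mer DNA library in Tris/NaCl/DTT/glycerol buffer at room temperature for 30 min. Washing, 0.1% formaldehyde crosslinking, proximity ligation, PCR and Illumina NextSeq500 sequencing followed.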

ELK1 = target: T2, ELK1 (Homo sapiens, UniProt P19419 1-428)
T2 sequence: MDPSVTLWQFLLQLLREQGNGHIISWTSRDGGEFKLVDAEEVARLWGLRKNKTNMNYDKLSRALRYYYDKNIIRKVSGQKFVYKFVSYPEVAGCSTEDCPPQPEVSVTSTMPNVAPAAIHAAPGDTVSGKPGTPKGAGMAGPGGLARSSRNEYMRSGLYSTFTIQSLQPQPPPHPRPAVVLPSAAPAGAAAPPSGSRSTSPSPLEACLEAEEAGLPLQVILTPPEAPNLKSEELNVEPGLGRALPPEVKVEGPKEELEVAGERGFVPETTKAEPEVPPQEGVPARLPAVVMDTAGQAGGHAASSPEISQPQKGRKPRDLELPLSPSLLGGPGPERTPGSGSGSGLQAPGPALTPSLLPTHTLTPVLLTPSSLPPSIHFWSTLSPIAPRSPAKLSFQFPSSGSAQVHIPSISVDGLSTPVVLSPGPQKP
In short: as §1

GABPA = target: T3, GABPA (Homo sapiens, UniProt Q06546 1-454)
T3 sequence: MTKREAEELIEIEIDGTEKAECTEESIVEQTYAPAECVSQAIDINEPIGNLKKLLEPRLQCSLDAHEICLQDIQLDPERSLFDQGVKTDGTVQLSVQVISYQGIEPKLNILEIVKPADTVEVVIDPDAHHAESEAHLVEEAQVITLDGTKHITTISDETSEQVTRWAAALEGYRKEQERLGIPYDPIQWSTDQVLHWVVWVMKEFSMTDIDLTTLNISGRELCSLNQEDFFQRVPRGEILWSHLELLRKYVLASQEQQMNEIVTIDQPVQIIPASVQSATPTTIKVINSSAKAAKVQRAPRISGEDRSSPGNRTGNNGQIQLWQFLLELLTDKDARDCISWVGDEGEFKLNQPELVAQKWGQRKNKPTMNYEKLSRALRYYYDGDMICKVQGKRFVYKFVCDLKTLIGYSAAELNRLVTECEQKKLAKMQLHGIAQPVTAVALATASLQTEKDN
In short: as §1

ERG = target: T4, ERG (Homo sapiens, UniProt P11308 1-479)
T4 sequence: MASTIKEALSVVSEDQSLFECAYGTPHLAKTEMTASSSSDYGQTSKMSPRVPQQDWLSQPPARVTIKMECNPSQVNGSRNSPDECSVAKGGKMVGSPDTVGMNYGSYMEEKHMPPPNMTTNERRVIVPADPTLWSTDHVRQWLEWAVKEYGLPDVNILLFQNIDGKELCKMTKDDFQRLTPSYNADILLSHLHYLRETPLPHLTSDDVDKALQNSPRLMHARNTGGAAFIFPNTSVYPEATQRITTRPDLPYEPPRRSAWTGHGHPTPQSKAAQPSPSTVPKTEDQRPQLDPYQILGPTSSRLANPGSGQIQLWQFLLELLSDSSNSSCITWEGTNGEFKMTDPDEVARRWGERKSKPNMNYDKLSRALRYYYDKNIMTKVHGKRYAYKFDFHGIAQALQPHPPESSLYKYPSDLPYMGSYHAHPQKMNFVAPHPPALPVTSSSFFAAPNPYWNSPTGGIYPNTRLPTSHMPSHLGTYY
In short: as §1

ELF1 = ELF1 (Homo sapiens, UniProt P32519 1-619)
In short: as §1

EHF = target: T5, EHF (Homo sapiens, UniProt Q9NZC4 1-300)
T5 sequence: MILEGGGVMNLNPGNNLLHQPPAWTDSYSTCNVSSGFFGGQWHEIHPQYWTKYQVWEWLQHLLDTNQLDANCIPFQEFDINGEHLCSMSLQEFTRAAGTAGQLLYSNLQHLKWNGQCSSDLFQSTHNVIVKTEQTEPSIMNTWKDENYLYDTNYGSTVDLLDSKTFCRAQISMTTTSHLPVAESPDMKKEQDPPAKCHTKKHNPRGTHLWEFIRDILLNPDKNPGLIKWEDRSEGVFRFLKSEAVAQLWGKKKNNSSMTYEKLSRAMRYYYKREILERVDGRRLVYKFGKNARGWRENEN
In short: as §1

SPI1 = SPI1 (Homo sapiens, UniProt P17947 1-270)
In short: as §1

SPIB = SPIB (Homo sapiens, UniProt Q01892 1-262)
In short: as §1

ELK3 = target: T6, ELK3 (Homo sapiens, UniProt P41970 1-407)
T6 sequence: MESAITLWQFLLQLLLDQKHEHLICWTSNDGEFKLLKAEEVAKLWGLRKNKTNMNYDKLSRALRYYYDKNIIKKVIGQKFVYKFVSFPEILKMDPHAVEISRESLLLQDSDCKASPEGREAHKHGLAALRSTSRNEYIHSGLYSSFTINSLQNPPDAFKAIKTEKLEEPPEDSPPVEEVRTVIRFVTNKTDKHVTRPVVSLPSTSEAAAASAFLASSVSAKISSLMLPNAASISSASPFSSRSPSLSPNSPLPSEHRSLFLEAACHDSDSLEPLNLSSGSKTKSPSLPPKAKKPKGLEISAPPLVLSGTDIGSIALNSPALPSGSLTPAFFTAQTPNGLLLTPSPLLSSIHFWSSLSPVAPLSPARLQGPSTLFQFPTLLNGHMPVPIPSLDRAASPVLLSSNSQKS
In short: as §1

ELF1, sequence (P32519 whole entry): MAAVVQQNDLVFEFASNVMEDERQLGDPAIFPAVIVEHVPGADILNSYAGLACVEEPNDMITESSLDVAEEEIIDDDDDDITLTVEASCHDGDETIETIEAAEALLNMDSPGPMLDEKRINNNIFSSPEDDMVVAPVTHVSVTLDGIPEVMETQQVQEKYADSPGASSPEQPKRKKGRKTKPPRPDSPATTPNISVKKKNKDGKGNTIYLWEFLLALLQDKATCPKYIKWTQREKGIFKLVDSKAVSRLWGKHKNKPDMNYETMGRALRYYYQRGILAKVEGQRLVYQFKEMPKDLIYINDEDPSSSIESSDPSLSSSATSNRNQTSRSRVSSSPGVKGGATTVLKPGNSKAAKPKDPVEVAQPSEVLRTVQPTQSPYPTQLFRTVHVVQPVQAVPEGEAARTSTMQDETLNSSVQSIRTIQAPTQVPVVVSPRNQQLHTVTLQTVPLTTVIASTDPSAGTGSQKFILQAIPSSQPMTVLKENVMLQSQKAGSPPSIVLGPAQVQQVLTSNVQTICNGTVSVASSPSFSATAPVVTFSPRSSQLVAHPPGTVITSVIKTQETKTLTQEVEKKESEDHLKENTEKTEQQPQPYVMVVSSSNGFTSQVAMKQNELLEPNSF
SPIB, sequence (Q01892 whole entry): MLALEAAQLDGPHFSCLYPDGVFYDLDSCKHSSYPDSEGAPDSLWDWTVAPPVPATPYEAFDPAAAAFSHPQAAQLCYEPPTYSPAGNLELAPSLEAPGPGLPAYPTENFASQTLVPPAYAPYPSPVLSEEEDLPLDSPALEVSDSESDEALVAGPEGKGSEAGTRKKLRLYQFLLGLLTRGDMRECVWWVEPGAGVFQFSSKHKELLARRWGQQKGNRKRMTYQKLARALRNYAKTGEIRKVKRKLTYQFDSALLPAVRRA

TGGCTC
binding signal (FLI1): 1.4 fold enrichment (6-mer frequency, TF over GST control) | binding signal (ELK1): 1.43 fold enrichment (6-mer frequency, TF over GST control) | binding signal (GABPA): 1.47 fold enrichment (6-mer frequency, TF over GST control) | binding signal (ERG): 1.43 fold enrichment (6-mer frequency, TF over GST control) | binding signal (ELF1): 1.46 fold enrichment (6-mer frequency, TF over GST control) | binding signal (EHF): 1.34 fold enrichment (6-mer frequency, TF over GST control) | binding signal (SPI1): 1.16 fold enrichment (6-mer frequency, TF over GST control) | binding signal (SPIB): 1.39 fold enrichment (6-mer frequency, TF over GST control) | binding signal (ELK3): 1.3 fold enrichment (6-mer frequency, TF over GST control)

ATAATC
binding signal (FLI1): 1.17 fold enrichment (6-mer frequency, TF over GST control) | binding signal (ELK1): 1.16 fold enrichment (6-mer frequency, TF over GST control) | binding signal (GABPA): 1.14 fold enrichment (6-mer frequency, TF over GST control) | binding signal (ERG): 1.13 fold enrichment (6-mer frequency, TF over GST control) | binding signal (ELF1): 1.07 fold enrichment (6-mer frequency, TF over GST control) | binding signal (EHF): 1.14 fold enrichment (6-mer frequency, TF over GST control) | binding signal (SPI1): 1.1 fold enrichment (6-mer frequency, TF over GST control) | binding signal (SPIB): 1.08 fold enrichment (6-mer frequency, TF over GST control) | binding signal (ELK3): 1.17 fold enrichment (6-mer frequency, TF over GST control)

TTTCTA
binding signal (FLI1): 1.3 fold enrichment (6-mer frequency, TF over GST control) | binding signal (ELK1): 1.39 fold enrichment (6-mer frequency, TF over GST control) | binding signal (GABPA): 1.29 fold enrichment (6-mer frequency, TF over GST control) | binding signal (ERG): 1.34 fold enrichment (6-mer frequency, TF over GST control) | binding signal (ELF1): 1.28 fold enrichment (6-mer frequency, TF over GST control) | binding signal (EHF): 1.36 fold enrichment (6-mer frequency, TF over GST control) | binding signal (SPI1): 1.36 fold enrichment (6-mer frequency, TF over GST control) | binding signal (SPIB): 1.19 fold enrichment (6-mer frequency, TF over GST control) | binding signal (ELK3): 1.26 fold enrichment (6-mer frequency, TF over GST control)

TAACGC
binding signal (FLI1): 1.12 fold enrichment (6-mer frequency, TF over GST control) | binding signal (ELK1): 1.2 fold enrichment (6-mer frequency, TF over GST control) | binding signal (GABPA): 1.21 fold enrichment (6-mer frequency, TF over GST control) | binding signal (ERG): 1.17 fold enrichment (6-mer frequency, TF over GST control) | binding signal (ELF1): 1.27 fold enrichment (6-mer frequency, TF over GST control) | binding signal (EHF): 1.16 fold enrichment (6-mer frequency, TF over GST control) | binding signal (SPI1): 1.17 fold enrichment (6-mer frequency, TF over GST control) | binding signal (SPIB): 1.13 fold enrichment (6-mer frequency, TF over GST control) | binding signal (ELK3): 1.23 fold enrichment (6-mer frequency, TF over GST control)
